Screening results deposited in PubChem by The Scripps Research Institute Molecular Screening Center.
FBW7 activator = activators of human E3 ligase FBW7; AID 1259310; actives 0.13% (n = 650,000); AlphaScreen FBW7–phospho-cyclin E peptide binding, activator screen; normalized activity (activation), % at 26.1 µM; in the data active means normalized activity above about 1.9%;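 further: purified mutant Fbw7 with reduced substrate affinity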
GPR151 ag = activates the human receptor GPR151; actives 1% (n = 650,000); activation, % at 11.2 µM; Q8TDV0; PathHunter beta-arrestin GPR151 cells, luminescence; in the data active means activation above about 4.9%;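 further: 0% = median of compound wells and 100% = cells with positive control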
MITF primary = inhibitors of human MITF; O75030; actives 0.91% (n = 650,000); AlphaScreen MITF homodimerization, bead proximity signal; inhibition, % at 2.6 µM; in the data active means inhibition above about 50%;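 further: 0% = vehicle wells with protein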
TEAD-YAP inh = TEAD-YAP interaction inhibition; HEK-TIYL cells, TEAD-Gal4/YAP UAS-luciferase luminescence; actives 1.4% (n = 640,000); inhibition, % at 9.12 µM; in the data active means inhibition above about 32%;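 further: 0% = median of test compound wells and 100% = reference inhibitor wells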
Numbers without * were called inactive. This is a sample that favours compounds with a hit; in the whole collection about 3.4% have one here.

What do the screens show for `C=CCc1cc(Cl)ccc1OCCNCCCOC`?
FBW7 activator: 0; GPR151 ag: 0; MITF primary: 25; TEAD-YAP inh: 10

Results for Cc1ccc(C)c(OCC(=O)Nc2ccc(S(=O)(=O)Nc3cc(C)on3)cc2)c1 ?
FBW7 activator: 0; GPR151 ag: 2; MITF primary: -18; TEAD-YAP inh: 4

What do the screens show for `CCCCOc1ccc(/C=C2\C(=O)ON=C2c2ccc(Cl)cc2)cc1`?
FBW7 activator: 0; GPR151 ag: -1; MITF primary: 24; TEAD-YAP inh: 9

How did COC(=O)c1ccc(C)c(NS(=O)(=O)c2ccc(C)cc2)c1 do in these assays?
FBW7 activator: 0; GPR151 ag: 0; MITF primary: -6; TEAD-YAP inh: 56*

How did Cc1nnc(N/N=C/c2c(O)ccc3ccccc23)[nH]c1=O do in these assays?
FBW7 activator: 0; GPR151 ag: 0; MITF primary: -18; TEAD-YAP inh: 89*

How did N#CCCN(CCC#N)S(=O)(=O)c1ccc(C(=O)Nc2ccc(Br)cc2)cc1 do in these assays?
FBW7 activator: 0; GPR151 ag: 0; MITF primary: 8; TEAD-YAP inh: 10

What do the screens show for `O=C(Nc1ccc(Cl)cc1)c1cc(I)cc([N+](=O)[O-])c1`?
FBW7 activator: 0; GPR151 ag: 0; MITF primary: -5; TEAD-YAP inh: -5

How did N#Cc1c(N)nc(SCC(=O)NCc2ccccc2)c(C#N)c1-c1ccccc1Cl do in these assays?
FBW7 activator: 0; GPR151 ag: 1; MITF primary: 10; TEAD-YAP inh: 58*

How did CN(C)c1cc(C(=O)N2CCNCC2)nc(N(C)C)n1 do in these assays?
FBW7 activator: 0; GPR151 ag: 1; MITF primary: 13; TEAD-YAP inh: -1

Results for O=C(CCc1ccccc1)Nc1ncc(Cc2ccccc2)s1 ?
FBW7 activator: 0; GPR151 ag: -1; MITF primary: 8; TEAD-YAP inh: 49*

Results for COc1ccc(-n2c(=S)[nH]c3cc(C(=O)Nc4ccccc4F)ccc3c2=O)cc1OC ?
FBW7 activator: 0; GPR151 ag: 0; MITF primary: 6; TEAD-YAP inh: 1

How did COc1ccc(C(=O)Oc2cc3c4c(c2)C(C)=CC(C)(C)N4C(=O)C3=O)cc1OC do in these assays?
FBW7 activator: 0; GPR151 ag: 0; MITF primary: 10; TEAD-YAP inh: 9

What do the screens show for `O=C(CSc1cnc2ccccc2n1)c1ccc(F)cc1`?
FBW7 activator: 0; GPR151 ag: -2; MITF primary: 4; TEAD-YAP inh: 49*

Results for COc1cc(C2C(C#N)=C(N)Oc3c2ccc2ccccc32)cc(Cl)c1O (stereo unspecified) ?
FBW7 activator: 0; GPR151 ag: 1; MITF primary: 0; TEAD-YAP inh: 64*

What do the screens show for `CCOc1ccccc1NC(=O)NNC(=O)c1cc(Cl)ccc1OC`?
FBW7 activator: 0; GPR151 ag: 0; MITF primary: 3; TEAD-YAP inh: 12

How did Cc1cc(/C=C2\C(=O)NC(=O)N(c3ccc(F)cc3)C2=O)c(C)n1C1CC1 do in these assays?
FBW7 activator: 0; GPR151 ag: -1; MITF primary: 3; TEAD-YAP inh: -3

Results for COc1cccc(C2=Nn3c(nnc3-c3ccccc3)SC2)c1 ?
FBW7 activator: 1; GPR151 ag: 0; MITF primary: 5; TEAD-YAP inh: 10

How did CCCOc1ccc(C2NC(=O)NC(C)=C2C(=O)OC(C(F)(F)F)C(F)(F)F)cc1 (stereo unspecified) do in these assays?
FBW7 activator: 2.1*; GPR151 ag: 1; MITF primary: 17; TEAD-YAP inh: 7

What do the screens show for `COc1cc(Nc2cc(C)nc(Nc3ccccc3)n2)cc(OC)c1OC`?
FBW7 activator: 0; GPR151 ag: 1; MITF primary: 2; TEAD-YAP inh: 47*

What do the screens show for `COc1cccc(CNCC2CCCO2)c1OC` (stereo unspecified)?
FBW7 activator: 0; GPR151 ag: 1; MITF primary: 4; TEAD-YAP inh: 0

What do the screens show for `Clc1ccccc1/C=C/c1nc(-c2ccccn2)no1`?
FBW7 activator: 0; GPR151 ag: -12; MITF primary: 9; TEAD-YAP inh: 85*

Results for O=C1N[C@@H](COCc2ccccc2)C(=O)N2CCN(Cc3ccccc3Cl)C[C@H]12 ?
FBW7 activator: 0; GPR151 ag: -2; MITF primary: 1; TEAD-YAP inh: 2

How did Cc1ccc(CNC(=O)CCc2nnc(C3(c4ccc(Cl)cc4)CCC3)o2)s1 do in these assays?
FBW7 activator: 0; GPR151 ag: 1; MITF primary: 5; TEAD-YAP inh: -4

How did Cc1ccc(Cn2ccn(-c3cccc(Cl)c3)c(=O)c2=O)cc1 do in these assays?
FBW7 activator: 1; GPR151 ag: -2; MITF primary: 12; TEAD-YAP inh: 6

What do the screens show for `COc1cccc(C(=O)NC(=S)Nc2ccccn2)c1`?
FBW7 activator: 0; GPR151 ag: -2; MITF primary: 3; TEAD-YAP inh: 36*

What do the screens show for `COc1cccc(-c2csc(N3CCN(CC(=O)Nc4ccc(F)cc4)CC3)n2)c1`?
FBW7 activator: 0; GPR151 ag: 2; MITF primary: 31; TEAD-YAP inh: 0

How did CN(C(=O)c1cc(-c2cccc(O)c2)on1)c1ccccc1 do in these assays?
FBW7 activator: 0; GPR151 ag: 0; MITF primary: -12; TEAD-YAP inh: 48*

Results for O=C(O)CCCN1C(=O)/C(=C/C=C/c2ccccc2[N+](=O)[O-])SC1=S ?
FBW7 activator: 0; GPR151 ag: -1; MITF primary: 3; TEAD-YAP inh: -1

Results for CS(=O)(=O)c1ccc2nc(NC(=O)c3cc(Cl)ccc3[N+](=O)[O-])sc2c1 ?
FBW7 activator: 0; GPR151 ag: 2; MITF primary: 14; TEAD-YAP inh: 40*

Results for CC1Cc2ccccc2N1S(=O)(=O)c1ccc2[nH]c(=O)[nH]c2c1 (stereo unspecified) ?
FBW7 activator: 0; GPR151 ag: 1; MITF primary: 10; TEAD-YAP inh: 37*

What do the screens show for `CC(C)(C)c1ccc(-c2nc3cc(NC(=O)c4ccc(-c5cccc([N+](=O)[O-])c5)o4)ccc3o2)cc1`?
FBW7 activator: 0; GPR151 ag: 1; MITF primary: -13; TEAD-YAP inh: 34*

How did O=[N+]([O-])c1ccc(Cc2nnc(-c3ccc(Cl)cc3Cl)o2)cc1 do in these assays?
FBW7 activator: 0; GPR151 ag: 0; MITF primary: 11; TEAD-YAP inh: 52*

Results for COc1cc(/C=N/O)ccc1OCc1cccc(C(=O)O)c1 ?
FBW7 activator: 0; GPR151 ag: -9; MITF primary: 0; TEAD-YAP inh: 94*

How did Oc1ccc(CCNc2nc(Nc3ccc(-n4ccnc4)cc3)nc3c2ncn3-c2ccccc2)cc1 do in these assays?
FBW7 activator: 0; GPR151 ag: 0; MITF primary: 3; TEAD-YAP inh: 16
